This is one part of a sample in which hits are shown more often than they occur.
Methyltransferases = Primary Screen for Target Class Profiling of Small Molecule Inhibitors of Methyltransferases | purified enzyme, MTase-Glo SAH luminescence; active compounds read low | calls only at 40 µM | actives 3.9% (n = 25,000) | AID 1745853, 2022; call rule not given here
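Each enzyme was reacted with SAM and its substrate, with compounds tested once at 40 uM; SAH formed was read by MTase-Glo luminescence.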
MTase-Glo ctr = counter-screen for methyltransferase inhibitors: coupling enzymes without methyltransferase. Potency, µM (doses to about 57.3 µM), without a hit: at the top dose activity change, negative = inhibition, most hits filed as inhibitors. MTase-Glo coupled enzymes, SAH conversion luminescence, no MTase. shares compounds with Methyltransferases. actives 6% (n = 180); active = well fitted inhibition curve with a large enough effect; inconclusive = small, poorly fitted or top-dose-only effect; note: potency is the fitted concentration of half-maximal effect
* marks the source's active call; other numbers are inactive results; i = inactive; ? = inconclusive; + = active, no number; [ ] = dose if it differs, or a comment. % is set by controls: 0 for no effect and ±100 for the full control effect.

SMILES | Methyltransferases | others
CCC1c2cccn2-c2ccccc2CN1C(=O)NCCC(C)C (stereo not given) | i
CNCCc1c[nH]c2ccc(O)cc12 | i
CC1=CC2/C=C(\C)CCC(O)C(O)C(O)CC(=O)C23C(=O)NC(CC(C)C)C3C1C (stereo not given) | i
C=C[C@H]1CN2CC[C@H]1C[C@@H]2[C@@H](O)c1ccnc2ccccc12 | i
COc1ccc(OC)c(NC(=O)N2Cc3ccccc3-n3cccc3C2c2ccc(C)cc2)c1 (stereo not given) | i
CC[C@H](O)[C@@H](C)[C@H]1O[C@@H]1C[C@H](C)/C=C/C=C(\C)[C@H]1OC(=O)C[C@H](O)CC[C@@](C)(O)[C@@H](OC(C)=O)/C=C/[C@@H]1C | i
CCC(C)(OC(C)=O)C(=O)O[C@H]1[C@H](OC(C)=O)C[C@@H]2[C@@](C)([C@@H]3C[C@H]4C=CO[C@H]4O3)[C@H](C)C[C@H](OC(C)=O)[C@@]2(COC(C)=O)[C@@]12CO2 (stereo not given in full) | i
Cc1nccc2c1[nH]c1ccccc12 | i
C=C[C@H]1[C@H](O[C@@H]2O[C@H](CO)[C@@H](O)[C@H](O)[C@H]2O)OC=C2C(=O)OCC[C@H]21 | i
NNC(=O)c1ccc(O)cc1 | i
C[C@@H]1C(=O)O[C@H]2[C@H](O)[C@@]34[C@@H]5OC(=O)[C@@]3(O[C@@H]3OC(=O)[C@@H](O)[C@@]34[C@H](C(C)(C)C)[C@H]5O)[C@@]12O | i
COc1ccc(Cl)cc1NC(=O)N1Cc2ccccc2-n2cccc2C1c1ccc(N(C)C)cc1 (stereo not given) | i
NC(=O)c1ccc(N2CC3CCC(C2)N3CC(F)(F)F)nn1 | + | MTase-Glo ctr=4.1%
O=C(Nc1cc(F)ccc1F)N1Cc2ccccc2-n2cccc2C1c1ccc(F)cc1 (stereo not given) | i
C=C(CO)C(=O)O[C@H]1C/C(C)=C/CC/C(CO)=C/[C@H]2OC(=O)C(=C)[C@H]12 | i
O=C(Nc1ccc2c(c1)OCCO2)N1Cc2ccccc2-n2cccc2C1c1ccccc1Cl (stereo not given) | i
CC(O)(c1ccccc1)C(Cc1ccc(Cl)cc1)n1cncn1 (stereo not given) | i
COc1ccc(-c2cc([C@H]3CN4CC[C@H]3C[C@@H]4CN)nc(C)n2)cc1OC | + | MTase-Glo ctr=-6.2%[85.7 µM]
COc1ccc(NC(=O)N2Cc3ccccc3-n3cccc3C2c2ccc(C)cc2)c(OC)c1 (stereo not given) | i
CC1=CC2OC3[C@H](O)C[C@@](C)([C@]34CO4)[C@@]2(CO)[C@H](O)C1=O (stereo not given in full) | i
CN(CCc1ccccn1)C[C@H]1CN2CC[C@H]1C[C@@H]2CNC(=O)c1ccco1 | i
CCC(CC)c1cc([C@H]2CN3CC[C@H]2C[C@@H]3CNC(=O)C2CCC2)nc(-c2ccncc2)n1 | i
Cc1ccc(Cl)cc1NC(=O)N1Cc2ccccc2-n2cccc2C1c1cccs1 (stereo not given) | i
CCN1C(=O)CCNCC12CCOCC2 | i
CC(C)NC(=O)N1CC[C@@H](CC(=O)O)[C@@H](CCN2C[C@@H]3C[C@H](C2)c2cccc(=O)n2C3)C1 | i
SMILES | Methyltransferases | others
Cc1ccc(NC(=O)N2Cc3ccccc3-n3cccc3C2C)cc1 (stereo not given) | i
C[C@@]1(C(=O)O)CC[C@]2(C)CC[C@]3(C)C4=CC(=O)c5cc(O)c(O)cc5[C@]4(C)CC[C@@]3(C)[C@@H]2C1 | i
CC(C)NC(=O)NC[C@H]1C[C@@H]2CCN1C[C@@H]2CN1CCC(Cc2ccccc2)CC1 | i
Cc1cccc(NC(=O)N2Cc3ccccc3-n3cccc3C2c2cccc(Cl)c2)c1C (stereo not given) | i
N#Cc1cn([C@@H]2O[C@H](CO)[C@H](O)[C@@H]2O)c2ncnc(N)c12 | +
CN(CCc1ccccn1)C[C@H]1CN2CC[C@H]1C[C@@H]2CNC(=O)Nc1ccsc1 | + | MTase-Glo ctr=-3.8%[85.7 µM]
FC(F)(F)CN1C2CCC1CN(c1nnc(Cl)c3ccccc13)C2 | i
CC(=O)c1cccc(NC(=O)NC[C@H]2C[C@@H]3CCN2C[C@@H]3c2cc(-c3ccc(F)cc3)nc(C)n2)c1 | + | MTase-Glo ctr=?
